In PubChem BioAssay AID602313 (National Center for Advancing Translational Sciences (NCATS), 2012) one finds Potency data, which are given here for 20 molecules.

Structures are written as SMILES. Screen size: about 390,000 compounds; about 760 (0.19%) were called active. A call without a number means that no potency is given here. Inconclusive results (about 3%) are left out. The sample holds actives, similar compounds and a random draw of the others, so the mix is not that of the screen. Calls come from the whole dose curve; as a rule, active = well fitted inhibition curve with a large enough effect; inconclusive = small, poorly fitted or top-dose-only effect; inactive = flat fitted curve, though single readings scatter.
Potency is the fitted concentration of half-maximal effect.

The assay is described as follows: qHTS for Inhibitors of Vif-A3F Interactions: qHTS. Note: nearly all actives have a fitted effect of over 65% in size. The following applies: HeLa A3F-eYFP + Vif (tagged APOBEC3F with the HIV-1 protein that degrades it), YFP fluorescence increase; series mostly up to 46.1 µM. An excerpt:
The recent discovery and characterization of host restriction factors, which provide a potent defense to invading retroviruses, has provided new targets for antiviral drug development. APOBEC3G (A3G) and APOBEC3F (A3F) are potent cytidine deaminases that block HIV-1 replication; HIV-1 expresses the Vif protein, which counteracts A3G and A3F by binding to them and inducing their proteasomal degradation. The Vif-A3G and Vif-A3F interactions provide two potential targets for development of small molecules which can interfere with the ability of Vif to degrade A3G or A3F. […] To identify inhibitors that can interfere with Vif mediated degradation of A3G and A3F, we have developed Hela cell lines that stably express A3G or A3F tagged with eYFP at the C-terminal end (A3G-eYFP or A3F-eYFP, respectively) and Vif. In the absence of an inhibitor, Vif induces degradation of A3G-eYFP and A3F-eYFP, and the cells are not fluorescent. In the presence of an inhibitor, it is expected that Vif will be unable to degrade A3G-eYFP and/or A3F-eYFP, resulting in an increase in yellow fluorescence. In this assays Vif A3F was screened against the Molecular Library Small Molecule Repository (MLSMR). NIH Chemical Genomics Center [NCGC] NIH Molecular Libraries Probe Centers Network [MLPCN] MLPCN Grant: MH093245 Assay Submitter (PI): Vinay Pathak, National Cancer Institute
5 uL of 700 cells/well of A3F-YFP cells are dispensed into black, clear bottom plates. The plates are incubated overnight at 37 deg C. 23 nL of compounds are added by pintool. The plates are incubated overnight at 37 deg C and then read on the TTP Acumen (Ex 488/ Em 500-530).
On the technique in general: In qHTS, concentration-response curves come from the screen itself.
On to `O=c1c2ccccc2nc(/C=C/c2ccc(F)cc2)n1-c1ccccc1O`, for which the Potency was 22.4 µM (active).

Turning to `O=c1c2ccccc2[nH]c(=S)n1-c1cccc(Cl)c1`, the Potency entry was “inactive”.

Take `COC(=O)C1=C(c2cc3ccccc3s2)C[C@@H]2CC[C@H]1N2C(=O)NCc1cccc2ccccc12`: the Potency result is “inactive”.

Turning to `C=C(C)C1(CCCC)C(=O)NC(=S)NC1=O`, the Potency entry is “inactive”.

As to `COC(=O)C1=C(c2cc3ccccc3o2)C[C@@H]2CC[C@H]1N2C(=O)NC1CCCCC1`, the Potency result was “inactive”.

For `CC(C)(C)c1ccc(OC(=O)N2CCCCC2)cc1`, the Potency result is “inactive”.

`CC(=CCOc1ccc2ccc(=O)oc2c1)C1=CC(=O)C(C)(C)O1`: the Potency result was “inactive”.

As for `CC1=CC(=Cc2sc3ccccc3[n+]2C)C=C(C)O1`, the Potency was 5.01 µM (active).

Regarding `CNP1(NC)=Nc2nn(-c3ccccc3)c(N)c2C(c2ccccc2)=N1`, the Potency result is “inactive”.

In the case of `CCC(C)(O)C(=O)OC1C(=O)OC2CC3C(C)=CC(=O)C(O)C3(C)C3C4(O)OCC23C1C(C)C4O` (stereo not given), the Potency result was “inactive”.

`CC/C(=N\NC(=O)c1ccccc1O)c1c(O)n(Cc2ccccc2)c(=O)[nH]c1=O`: the Potency was 11.2 µM (active).

In the case of `O=c1c2ccccc2nc(/C=C/c2ccco2)n1-c1ccccc1O`, the Potency result was “inactive”.

On to `O=C(N/N=C/c1c(O)n(Cc2ccccc2)c(=O)[nH]c1=O)c1ccccc1`, for which the Potency result is “inactive”.

Consider `CCOc1ccc(CNC(=O)c2cccc(Nc3nc4ccccc4n4nnnc34)c2)cc1OC`, for which the Potency is 12.6 µM (active).

On to `COC(=O)C1=C(c2ccc(Cl)c(C(F)(F)F)c2)C[C@@H]2CC[C@H]1N2C(=O)NC(C)C`, for which the Potency result was “inactive”.

Turning to `Cc1ccc2c(c1)=C/C(=C\c1c(O)[nH]c(=O)[nH]c1=O)C(=O)N=2`, the Potency entry is “inactive”.

For `CCCn1c(C(=O)c2ccccc2OC)nc2ccccc21`, the Potency result is “inactive”.

As to `Cn1cc(/C=C/c2nc3ccccc3c(=O)n2-c2ccccc2)c2ccccc21`, the Potency entry was “inactive”.

Take `CCC(=NCc1ccco1)c1c(O)n(Cc2ccccc2)c(=O)[nH]c1=O`: the Potency result is “inactive”.

`COc1cc(Cn2c(N)c(C(=O)NCc3ccco3)c3nc4ccccc4nc32)cc(OC)c1OC`: the Potency result was “inactive”.
